# Pf growth 96h = inhibits malaria parasite growth, 96 h; P. falciparum luciferase reporter growth, 96 h; Potency, µM (doses to about 28.7 µM), for inactives: at the highest dose activity change, negative = inhibition, actives largely listed as inhibitors; 6.9% of 320,000 active; active = well fitted inhibition curve with a large enough effect; inconclusive = small, poorly fitted or top-dose-only effect, or another doubt; inactive = no such curve, though single readings can be large or run the other way; also: % is scaled to controls: 0 for no effect and ±100 for the full control effect
#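 Luminescence readout: decreased luciferase signal marks inhibited growth of reporter-expressing P. falciparum in infected red cells (2% hematocrit, 0.05% parasitemia final), exposed to compound two generations (96 h, 37 C, 5% CO2).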
# NS1 function inh = inhibitors of influenza NS1 protein function; 0.4% of 270,000 active; Potency, µM (titrated, usually from 46.1 µM), inactives show top-dose activity, positive = more growth; also: actives are rising curves; nearly all actives have a fitted effect of over 50% in size
#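 OD600 was taken as the measure of yeast growth restored by compound in an NS1-expressing S. cerevisiae strain. Cells had been washed out of glucose medium and diluted 1:100 into galactose -URA medium, pH 6.0.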
# SARS PLpro yeast = inhibitors of SARS-CoV papain-like protease in yeast. S. cerevisiae expressing SARS-CoV PLpro, growth rescue. Potency, µM (series often up to 32.9 µM), inactives show top-dose activity, positive = growth rescue, hits mostly activators. 0.19% of 330,000 active. AID 485353; also: 0% is about no effect; nearly all actives have a fitted effect of over 55% in size
# Pf growth 48h = inhibits P. falciparum growth in the first generation, 48 h | P. falciparum luciferase growth in erythrocytes, 48 h | Potency, µM (titrated, usually from 28.7 µM), for inactives: at the top dose activity change, negative = inhibition, actives largely listed as inhibitors | 5.9% of 310,000 active | AID 504832; active = well fitted inhibition curve with a large enough effect; inconclusive = small, poorly fitted or top-dose-only effect, or another doubt; inactive = no such curve, though single readings can be large or run the other way; also: % is scaled to controls: 0 for no effect and ±100 for the full control effect
#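 Erythrocytes infected with P. falciparum carrying an integrated firefly luciferase reporter (2% hematocrit, 0.1% parasitemia final) were exposed to compounds in RPMI 1640 with 0.5% Albumax at 37 C, 5% CO2. Growth inhibition was scored as reduced luminescence.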
# Numbers without * were called inactive; ? = inconclusive; . = no result shown. An excerpt weighted towards active compounds, which were near 10% of everything screened. Unless noted, calls follow the shape of the full dose curve. Potency is read from the fitted curve at half-maximal effect.
SMILES,Pf growth 96h,NS1 function inh,SARS PLpro yeast,Pf growth 48h
COc1ccccc1NC(=O)CN(Cc1ccco1)C(=O)c1ccc(Cl)nc1,-1%,5%,0%,114%
Cc1ccc(C(=O)CSc2nc(-c3ccccc3)cc(=O)[nH]2)cc1,-5%,6%,1%,?
CN1CCC(N(C)c2nc(-c3ccc([N+](=O)[O-])cc3)nc3ccccc23)CC1,1.5µM*,-29%,-5%,?
COc1ccc(CN2CC[C@@H](N3CCOCC3)[C@H](O)C2)cc1F,?,4%,0%,1%
CC1CCCN(C(=S)NCc2ccccc2)C1 (stereo unspecified),-17%,-12%,17%,-2%
O=C(NCCc1csc(-c2cccnc2)n1)c1ccccc1,?,10%,1%,?
Cc1ccccc1OCC(O)Cn1c2ccccc2c2ccccc21 (stereo unspecified),12µM*,-94%,-46%,8.3µM*
O=C(CCl)N1CCCC1c1ccc2c(c1)OCCO2 (stereo unspecified),?,0%,3%,?
CCOC(=O)C1=C(C)C2C3C(=O)N(c4cc(C)ccc4C)C(=O)C3C1(C)C1C(=O)N(c3cc(C)ccc3C)C(=O)C21 (stereo unspecified),?,7%,-4%,13µM*
COc1cc2c(cc1OC)C(COc1ccccc1OC)N(C(C)=O)CC2 (stereo unspecified),-5%,-2%,-1%,-16%
CCn1c(CC(=O)Nc2ccc(OC)cc2)nnc1SCC(=O)N1CCOCC1,?,4%,-5%,8%
O=C(CSCc1ccc([N+](=O)[O-])cc1)NC1CC1,13µM*,19%,7%,-3%
COc1cc(NC(=O)COc2cccc(OC)c2)cc(OC)c1,5.2µM*,-12%,2%,9%
CC(C)C(c1nnnn1C1CCCC1)N1CCCCC1 (stereo unspecified),15µM*,11%,7%,.
Cc1nn(Cc2ccc(F)cc2)c2sc(C(=O)Nc3ccc(N4CCOCC4)cc3N3CCOCC3)cc12,15µM*,20%,-5%,12µM*
O[C@@H](COc1ccc(Cl)cc1Cl)CN1CCCC1,.,-3%,.,.
Cc1ccc(C(c2nnnn2CC2CCCO2)N2CCN(c3cccc(C)c3C)CC2)cc1 (stereo unspecified),.,-62%,-6%,13µM*
N=c1ccn(Cc2ccc(Cl)cc2Cl)cc1,1.5µM*,-1%,-5%,.
COc1ccc(Nc2nc(N)c([N+](=O)[O-])c(N3CCCC3)n2)cc1,13µM*,-7%,-2%,?
CCN(c1ccccc1)S(=O)(=O)c1ccc(C(=O)Nc2nnc(C3CC3)o2)cc1,?,.,-1%,9.3µM*
COCCCn1c(-c2ccc(OC)cc2)nc2nc3ccccc3nc21,.,-4%,6%,16%
CCC1CN(C(=O)N2CCC(C(=O)NCc3cccc(OC)c3OC)CC2)c2cc(C)ccc2O1 (stereo unspecified),?,-13%,15%,-28%
COc1ccc(C[C@H](O)CN2CCOCC2)cc1,.,6%,.,.
CCCc1c(C)nc2ccc(OC)cc2c1SCCC(=O)O,12µM*,-5%,6%,10%
COc1ccccc1-c1coc2c(CN3CCOCC3)c(O)ccc2c1=O,33%,14%,0%,?
SMILES,Pf growth 96h,NS1 function inh,SARS PLpro yeast,Pf growth 48h
COc1ccc(Cc2nnc(NS(=O)(=O)c3ccc([N+](=O)[O-])cc3)s2)cc1,22%,5%,5%,-14%
COC(=O)CCC(=O)OC1(C)C(=O)C=C2C=C(C3CC3)N(CCc3c[nH]c4ccccc34)C=C2C1=O (stereo unspecified),?,12%,0%,12µM*
CC(=O)Nc1ccc(-c2cn3ccsc3n2)cc1,10µM*,-15%,19%,229%
CC(=O)Nc1ccc(S(=O)(=O)N(C)CC(=O)Nc2cccc(S(=O)(=O)N3CCCC3)c2)cc1,?,.,1%,?
N#Cc1ccc(C(=O)NC2CCCCCCC2)cc1,118%,-14%,-10%,101%
CCc1ccc(CCN2CCCCC2)nc1,.,1%,.,.
COc1ccc(C2CC(=O)n3nc(C45CC6CC(CC(C6)C4)C5)nc3S2)cc1OC (stereo unspecified),?,-4%,-3%,1%
c1ccc(-c2nc(NCCCn3ccnc3)c3ccccc3n2)cc1,8.3µM*,-4%,1%,3.7µM*
CCOc1ccc(N2CC(C(=O)Nc3cccnc3)CC2=O)cc1 (stereo unspecified),12µM*,7%,1%,-21%
Cc1ccccc1OCCn1c(=O)sc2ccccc21,1%,-2%,-12%,13µM*
O=C(/C(C=Nc1ccc(Br)cc1)=C(/O)c1ccco1)C(F)(F)F,2.9µM*,-35%,5%,228%
N#Cc1c(-c2ccccc2)nc2n(-c3ccccc3)nc(C(=O)Nc3ccccc3)n2c1=O,0.74µM*,-6%,10%,.
Cc1ccc(S(=O)(=O)N2Cc3ccccc3CC2C(=O)Nc2cc(C)on2)cc1 (stereo unspecified),2%,-3%,-2%,-17%
O=C(Nc1cccc(C(=O)N2CCCCC2)c1)c1ccc(Cl)cc1,2.1µM*,-1%,-7%,-2%
CCOc1cc2nc(-c3ccc(OC)c(OC)c3)nc(NCCCN3CCOCC3)c2cc1OC,0.074µM*,0%,3%,.
Cc1nc(NC(=O)c2ccccc2)sc1-c1csc(NCCc2ccccc2)n1,4.1µM*,27%,-5%,.
CN(C)c1ccc(/C=C/c2cc[n+](C)cc2)cc1,?,-13%,-10%,.
C=C1CCC2[C@](C)(CO)C(O)CC[C@]2(C)C1C/C=C1/C(=O)OCC1O (stereo partly specified),15µM*,.,.,?
CCCNC(=O)c1cccc(S(=O)(=O)N2CC3(C)CC2CC(C)(C)C3)c1 (stereo unspecified),13µM*,.,3%,?
CCOC(=O)c1[nH]c2ccc(F)cc2c1NC(=O)CN1CCN(C/C=C/c2ccccc2)CC1,5.9µM*,-7%,3%,9.3µM*
Cc1cc(=O)[nH]c(SCC(=O)Nc2ccc(Br)cc2)c1C#N,15µM*,-1%,2%,.
CCOc1ccccc1OCCCC(=O)N1CCN(S(=O)(=O)c2ccc(C)cc2)CC1,?,-15%,0%,?
